# Bioassay records as filed in PubChem.
# Pf growth 96h = Primary qHTS for delayed death inhibitors of the malarial parasite plastid, 96 hour incubation; P. falciparum luciferase reporter growth, 96 h; Potency, µM (highest dose often 28.7 µM), inactives show at the top dose activity change, negative = inhibition, hits mostly inhibitors; 320,000 tested, 6.9% active; AID 504834, 2011; note: potency is the fitted concentration of half-maximal effect; % is set by controls: 0 for no effect and ±100 for the full control effect
#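 Compounds incubated with erythrocytes infected by luciferase-expressing P. falciparum (2% hematocrit, 0.05% parasitemia final) for 96 hours, 37 C in 5% CO2. Growth inhibition scored as decreased luciferase luminescence.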
# NS1 inh = qHTS Assay for Inhibitors of Influenza NS1 Protein Function | Potency, µM (highest dose often 46.1 µM), inactives show at the top dose activity, positive = more growth | 270,000 tested, 0.4% active | AID 2326, 2010; calls by dose curve; note: potency is the fitted concentration of half-maximal effect; actives are rising curves; nearly all actives have a fitted effect of over 50% in size
#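 Compounds were scored for reversing the slow growth caused by influenza A NS1 in S. cerevisiae, measured by optical density at 600 nm. Assay medium contained 2% galactose at pH 6.0; NS1-free yeast of the same strain were the positive control.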
# RE007 growth inh = qHTS Assay for Inhibitors of the HIV-1 protein Vpr; 360,000 tested, 0.21% active; AID 651644, 2012; S. pombe RE007 Vpr strain, BacTiter-Glo ATP luminescence, 24 h; Potency, µM (doses to about 92.2 µM), for inactives: at the highest dose activity change, negative = less growth, most hits filed as inhibitors; active = well fitted falling curve with a large enough effect; inconclusive = small, poorly fitted or top-dose-only effect; inactive = no such curve, though single readings can be large or run the other way; note: potency is the fitted concentration of half-maximal effect; % is set by controls: 0 for no effect and ±100 for the full control effect; nearly all actives have a fitted effect of over 50% in size
#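 Fission yeast RE007 carrying one integrated HIV-1 vpr copy, seeded at OD 0.01 in PMG+AL medium with 23 nL pinned compound. Grown 24 h at 30 degrees; viability read by BacTiter-Glo luminescence after 5 min.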
# Pf growth 48h = Primary qHTS for delayed death inhibitors of the malarial parasite plastid, 48 hour incubation | P. falciparum luciferase growth in erythrocytes, 48 h | Potency, µM (top dose mostly 28.7 µM), without a hit: at the highest dose activity change, negative = inhibition, actives largely listed as inhibitors | 310,000 tested, 5.9% active; note: potency is the fitted concentration of half-maximal effect; % is set by controls: 0 for no effect and ±100 for the full control effect
#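 Luciferase-expressing parasites in RBCs, 2% Hct / 0.1% parasitemia final; RPMI 1640 + 0.5% Albumax; 37 C, 5% CO2, one generation; luminescence read-out, lower signal = inhibition.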
# SARS PLpro yeast-1 = qHTS of Yeast-based Assay for SARS-CoV PLP. 330,000 tested, 0.19% active. S. cerevisiae expressing SARS-CoV PLpro, growth rescue. AID 485353, 2010. Potency, µM (series often up to 32.9 µM), for inactives: top-dose activity, positive = growth rescue, hits mostly activators; calls by dose curve; note: potency is the fitted concentration of half-maximal effect; 0% is about no effect; nearly all actives have a fitted effect of over 55% in size
# SARS PLpro yeast-2 = qHTS of Yeast-based Assay for SARS-CoV PLP: Hit Validation | shares compounds with SARS PLpro yeast-1 | yeast expressing SARS-CoV PLpro, growth phenotype rescue | calls only | 1,000 tested, 19% active | AID 652038, 2013; call rule not given here
# Active calls of the source: *; i = inactive; ? = inconclusive; . = no result given; + = active, no number; [ ] = dose if it differs, or a comment. Sampled rows, rich in hits. Any-hit rate of the full collection: about 9.5%. Unless noted, calls come from the whole dose curve; as a rule, active = well fitted inhibition curve with a large enough effect; inconclusive = small, poorly fitted or top-dose-only effect, or another doubt; inactive = no such curve, though single readings can be large or run the other way.
SMILES,Pf growth 96h,NS1 inh,RE007 growth inh,Pf growth 48h,SARS PLpro yeast-1,SARS PLpro yeast-2
O=c1c2c(-c3cccc([N+](=O)[O-])c3)ccnc2[nH]n1-c1ccccc1,0%,-2%,0%,14%,1%,.
O=C1c2ccccc2NC(c2cn[nH]c2-c2ccc(Cl)cc2)N1O (stereo not drawn),-93%,19%,-13%,?,7.9µM*,?
C=CCn1c(SCc2cc(=O)n3cc(C)ccc3n2)nnc1-c1cccc(C)c1,?,-5%,-10%,-29%,11µM*,i
CC1(C)C[C@H]2C3=CCC4[C@@]5(C)CC[C@H](O)[C@](C)(CO)C5CC[C@@]4(C)[C@]3(C)C[C@H]3O[C@@H]1[C@H](O)[C@]32CO (stereo partly drawn),34%,.,-11%,32%,2%,.
COc1ccc(NC(=O)C2(C)CCN2CCOc2ccccc2)cc1OC (stereo not drawn),.,.,-1%[18.4 µM],.,.,.
NC(=S)Nc1cccc2cccnc12,?,3%,0%,7%,?,i
O=C(C1=C(O)C(=O)N(CCCN2CCOCC2)C1c1ccncc1)c1cc2ccccc2o1 (stereo not drawn),?,-11%,.,22%,13µM*,+
CC1(C)CC(=O)C(C=NCCN2CCN(C(=S)Nc3ccccc3)CC2)=C(O)C1,50%,-22%,10%,-9%,?,i
C/C(=N\NC(=O)C(C)n1nc(C)c([N+](=O)[O-])c1C)c1ccccc1O (stereo not drawn),?,15%,3%,9.3µM*,?,i
Oc1ccc(CN2CCN(c3ccccc3)CC2)c2cccnc12,-17%,6%,-12%,7.4µM*,11µM*,i
O=C(c1ccccc1)N1CCN(C(=O)N2CCOCC2)CC1,.,7%,12%,.,?,i
Cc1cc(C)cc(C(=O)NCCCN2CCOCC2)c1,-34%,0%,7%,13%,9%,.
O=C(C1CCCO1)N1CCN(S(=O)(=O)c2ccc(Cl)cc2)CC1 (stereo not drawn),38%,3%,-9%,7%,-1%,.
COc1ccc(CNC(=O)c2ccc(S(=O)(=O)N3CCCC3)cc2)cc1OC,?,0%,5%,.,?,i
CC(C)N1C/C(=C/c2ccsc2)C(=O)/C(=C/c2ccsc2)C1,?,-10%,-16%,?,22µM*,i
O=C(O)c1cccc(-n2nc(-c3ccc(Cl)c([N+](=O)[O-])c3)c3ccccc3c2=O)c1,?,-1%,-4%,?,?,.
O=C(Nc1cccc(S(=O)(=O)N2CCCCC2)c1)C1CCCC1,?,.,2%,?,3%,.
Cc1ccc(CN2CCc3[nH]c(=S)[nH]c(=O)c3C2)cc1,-8%,-1%,-5%,-9%,-6%,.
Cc1ccc(S(=O)(=O)c2nc(NCCN(C)C)sc2Cl)cc1,?,8%,12%,.,?,i
CCCCCCCCCCCCCCCC(=O)OC(C)C,-12%,.,.,-4%,.,.
O=C(CCn1cnc(-c2ccccc2)c1-c1ccccc1)N/N=C/c1ccccc1O,0%,-27%,4%,0%,10µM*,i
COc1ccccc1NCC(=O)N/N=C/C=C/c1ccccc1,-1%,?,10%,-6%,?,i
C=CCN1C(c2ccc(Br)cc2)=CS/C1=C(/C#N)c1nnc(N2CCOCC2)n1-c1ccccc1,?,-19%,-8%,?,10%,.
O=C(CNC(=O)c1ccc(F)cc1)c1ccc(Cl)cc1,-7%,-13%,36%,?,4%,.
O=C(CNC(=O)c1ccco1)NCC(=O)OCc1ccc(Cl)cc1Cl,0%,9%,1%,5%,-13%,.
SMILES,Pf growth 96h,NS1 inh,RE007 growth inh,Pf growth 48h,SARS PLpro yeast-1,SARS PLpro yeast-2
CC(=O)c1ccc(N(C)C)cc1,-18%,-10%,-11%,.,2.8µM*,i
O=C(N/N=C/c1sc2ccccc2c1O)c1ccccc1,?,-43%,45µM*,4.7µM*,4µM*,i
O=C(Nc1ccc(F)c(F)c1)c1ccccc1-c1ccccc1,8%,0%,-15%,4%,14µM*,i
Cc1ccc(-c2cc(C(=O)N3CCOCC3)c3cc(C)ccc3n2)cc1,52%,-22%,-9%,-23%,-4%,.
COc1cccc(CNC(=O)c2ccc(CS(=O)(=O)Cc3ccccc3C)o2)c1,19%,-22%,4%,-19%,?,i
COc1cc([N+](=O)[O-])cc(/C=N/NC(=O)C(C)Nc2cccc(C)c2)c1O (stereo not drawn),-11%,-2%,-2%,20%,?,?
O=C(COc1nsnc1N1CCOCC1)N/N=C/c1ccccc1O,-89%,-27%,0%,?,?,i
CC1=NN(c2ccccc2)C(=O)[C@@H]1N=Nc1ccc(S(N)(=O)=O)cc1,.,-3%,.,.,.,.
CCOC(=O)c1ccc(NC(=O)C2CCN(C(=O)c3ccc(OC)c(OC)c3)CC2)cc1,.,0%,17%,?,?,i
CN(C)S(=O)(=O)c1ccc(N=Cc2c(C(F)(F)F)[nH]n(C)c2=O)cc1,48%,.,1%,1%,3%,.
CC(=O)c1ccc(NC(=O)C(C)N2CCN(C/C=C/c3ccccc3)CC2)cc1 (stereo not drawn),?,-3%,4%,?,-7%,.
O=C(COC(=O)c1ccccc1NCCO)NNC(=O)c1cccs1,37%,.,14%,2%,?,i
COc1ccc(CC(=O)Nc2nn(C)c3nc4c(C)cccc4cc23)cc1,-22%,-8%,0%,18%,-3%,.
Cc1cccc(OCC(=O)Nc2ccc(S(=O)(=O)N3CCN(C)CC3)cc2)c1,?,5%,2%,?,3.5µM*,i
O=C(Nc1ccccc1C(=O)NCCCN1CCOCC1)c1cccc([N+](=O)[O-])c1,14%,4%,0%,85%,0%,.
Cc1ccc2c(c1)C(c1ccccc1)N(C(=O)c1ccc3c(c1)OCO3)CC(=O)N2 (stereo not drawn),?,2%,9%,?,0%,.
O=[N+]([O-])c1ccc2c(c1)ncn2-c1ccccc1,?,-1%,-3%,29%,29%,.
CC(=O)Nc1ccc2c(c1)/C(=C/c1ccc([N+](C)(C)C)cc1)c1ccccc1-2,.,-8%,.,.,.,.
COc1ccc(OC)c(NC(=O)CCC(=O)Nc2nnc(C(C)C)s2)c1,22%,-19%,-1%,14%,1%,.
CS(=O)(=O)N(CC(=O)NCc1ccncc1)C1CCCCC1,20%,5%,2%,11%,0%,.
